In the library only some 2.4% were active in any assay of this set; here they are far more common.
Cruzain inh Det = blocks cruzain activity in presence of Triton detergent; P25779; purified cruzain, Z-FR-AMC fluorescence, 0.01% Triton; Potency, µM, for inactives: max response, negative = inhibition, hits mostly inhibitors; 0.43% of 200,000 active;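 note: plate controls were neutral wells for no effect and buffer without enzyme for full effect; nearly all actives have a fitted effect of over 40% in size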
Target sequence (P25779 123-467 limits assumed): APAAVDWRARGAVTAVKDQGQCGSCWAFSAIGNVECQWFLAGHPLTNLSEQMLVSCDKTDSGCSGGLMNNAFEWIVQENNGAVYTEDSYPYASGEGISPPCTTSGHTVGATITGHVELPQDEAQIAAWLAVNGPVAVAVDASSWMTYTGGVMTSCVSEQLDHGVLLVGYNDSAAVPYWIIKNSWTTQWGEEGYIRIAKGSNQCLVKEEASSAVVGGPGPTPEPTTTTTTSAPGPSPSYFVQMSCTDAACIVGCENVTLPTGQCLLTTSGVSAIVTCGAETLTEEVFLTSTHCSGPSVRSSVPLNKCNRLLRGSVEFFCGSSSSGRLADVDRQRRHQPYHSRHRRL
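Cysteine protease activity tested under reducing, mildly acidic conditions (100 mM sodium acetate pH 5.5, 5 mM DTT) plus 0.01% Triton X-100. Cruzain 1.5 nM; substrate Z-FR-AMC 2 uM; 15 min compound preincubation at room temperature.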
Cruzain inh noDet = cruzain (T. cruzi) inhibition without detergent; 2.3% of 200,000 active; P25779; Potency, µM, inactives show max response, negative = inhibition, usual class: inhibitors; purified cruzain, Z-FR-AMC fluorescence, no detergent;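 note: plate controls were enzyme without inhibitor for no effect and buffer without enzyme for full effect; nearly all actives have a fitted effect of over 40% in size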
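Purified cruzain at 1.5 nM, pre-incubated 15 min with compound at room temperature in 100 mM sodium acetate pH 5.5, 5 mM DTT, 0.00005% Triton X-100. Reaction started with 2 uM Z-FR-AMC; AMC fluorescence increase over 60 s gives rate.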
* marks the source's active call; other numbers are inactive results; ? = inconclusive. Calls come from the whole dose curve; as a rule, active = well fitted curve in the direction sought with a large enough effect; inconclusive = small, poorly fitted or top-dose-only effect, or another doubt; inactive = no such curve, though single readings can be large; an effect the other way counts as inactive or inconclusive. Potency is the fitted concentration of half-maximal effect.

SMILES | Cruzain inh Det | Cruzain inh noDet
[N-]=[N+]=NCC(=O)c1c[nH]c(=O)[nH]c1=O | 4% | 0%
COc1ccc(-c2cc(C(F)(F)F)nc(SCCC(=O)Nc3ccc(O)cc3)n2)cc1 | -14% | 5%
CN(Cc1ccccc1)C(=O)CN1C(=O)CSc2ccc(S(=O)(=O)N3CCOCC3)cc21 | 1% | 9%
CCN1CCN(c2oc(/C=C/c3ccccc3OC)nc2C#N)CC1 | -25% | 32µM*
CCCCC/C=C\C/C=C\C/C=C\CCCCCCC(=O)NCCCC(=O)O | -1% | -3%
Cc1ccccc1OCC(=O)Nc1ccc(OCc2cc(=O)n3ccsc3n2)cc1 | 0% | -12%
O=C(c1csnn1)N1CCC2(CCCN(c3ccccc3)C2)CC1 | 1% | -1%
CN(C)c1ccc(C(CNS(=O)(=O)c2ccccc2)N2CCc3ccccc32)cc1 (stereo not given) | -2% | 16µM*
[O-]/C(=C(\C(=S)Nc1cccc2ccccc12)[n+]1ccccc1)c1ccc(Cl)s1 | -14% | 7.9µM*
O=C(Nc1nnc(-c2ccc3c(c2)OCCO3)o1)c1ccc(Cc2ccccc2)cc1 | 0% | 13µM*
N=C(N)c1ccc(/C=C\c2ccc(C(=N)N)cc2)cc1 | -25% | 3.2µM*
CCCCCc1c2c(cc(O)c1C(=O)O)OC(=O)c1cc(C(=O)CCCC)c(OC)cc1O2 | 18µM* | ?
COC(=O)[C@@H]1C[C@@]2(O)[C@H](O)[C@H](O)[C@H](O)C[C@H]2N1Cc1c(F)cccc1Cl | -6% | 1%
Cc1coc2cc3oc(=O)c(CCC(=O)NCc4ccccc4Cl)c(C)c3cc12 | -7% | ?
COc1cccc(C(=O)Nc2cc(C(=O)NCCc3ccccc3)ccc2Cl)c1 | 2% | 1%
CCC(=O)N1CCc2cc(CNC(=O)c3ccc(OC)cc3)ccc21 | 2% | 2%
COc1ccc(C)cc1NC(=O)c1cc2c(s1)-c1ccccc1SC2 | -6% | 16µM*
Cc1onc(-c2ccccc2)c1C(=O)Nc1sc2c(c1C#N)CCC2 | -5% | -21%
O=S(=O)(Nc1nc2ccccc2nc1Nc1cccc(S(=O)(=O)N2CCCCC2)c1)c1ccccc1 | -11% | 16µM*
Cc1nn(-c2ccccn2)c2c1C(c1ccccc1Cl)C1=C(N2)c2ccccc2C1=O (stereo not given) | -2% | -14%
O=C(Cn1c(=O)c2cccn2c2ccc(F)cc21)NCc1cccc(Cl)c1 | -3% | 28%
O=C(Nc1nc(-c2ccccc2)c(-c2ccccc2)s1)c1ccc(S(=O)(=O)N2CCCC2)cc1 | 6% | ?
CCOC(=O)Cn1c(=O)n(CC2CCCO2)c2nc(-c3ccccc3F)nc(C(N)=O)c21 (stereo not given) | -3% | 3%
CC(=O)C(N=Nc1ccccc1)(Sc1nnc(-c2ccccc2)n1-c1ccccc1)C(C)=O | 1% | -25%
O=C(CNC(=O)C1CCCCC1)Nc1ccccc1 | -2% | -11%
SMILES | Cruzain inh Det | Cruzain inh noDet
O=C(Nc1nc(-c2ccc(S(=O)(=O)N3CCCCCC3)cc2)cs1)c1ccccc1 | -3% | 10µM*
Cc1cccc(NS(=O)(=O)c2ccc3[nH]c4c(c3c2)CCCCCC4)c1 | -5% | -4%
CCc1ccc(-n2c(=O)c3cccnc3n2CC(=O)Nc2cc(OC)ccc2OC)cc1 | 3% | -1%
COc1ccccc1-c1nn2c(-c3ccccc3Cl)nnc2s1 | 1% | -16%
O=C(CS(=O)(=O)c1nc(-c2ccc(Cl)cc2)cn1-c1ccccc1)Nc1cccc(Cl)c1 | ? | -17%
CCc1ccc(C(=O)COC(=O)C(Cc2ccccc2)NC(=O)C2CCC(C)CC2)cc1 (stereo not given) | 7% | -15%
CCCn1c(=O)c2sccc2n2c(CCCC(=O)N3CCN(c4cccc(Cl)c4)CC3)nnc12 | 0% | 3%
N#Cc1ccc(-c2ccccc2)nc1SCC(=O)c1cccc(Cl)c1 | 2% | 13µM*
Cc1ccccc1OCC(=O)NC(=S)Nc1ccc2c3c(cccc13)CC2 | -1% | 7.9µM*
COc1ccc(C(CC(=O)Nc2ccc(Br)cn2)N2Cc3ccccc3C2=O)cc1 (stereo not given) | -6% | 8%
O=C(Nc1ccc(N2CCCC2)cc1)c1cccc(-c2cc3ccccc3oc2=O)c1 | -16% | 4µM*
CCOc1ccc(C(=O)/C=C/Nc2ccc(S(=O)(=O)N=C(N)N)cc2)cc1 | -5% | -18%
Cc1ccc(CNC(=O)Cc2csc3ccccc23)cc1 | -5% | -4%
COc1ccc(CNC(=O)Cn2c(-c3ccccc3)cc(C(C)=O)c2C)cc1OC | 1% | -3%
O=C(Nc1ccc(Cl)c(Cl)c1)Nc1nc(-c2ccccc2)cs1 | -2% | 10µM*
CC(=O)C1=NN(c2ccccc2)C2(S1)S/C(=C\c1ccccc1)C(=O)N2c1ccccc1 (stereo not given) | 2% | 10µM*
CCOC(=O)c1cc(-c2ccccc2)sc1NC(=O)CN1C(=O)NC(CC)(c2ccccc2)C1=O (stereo not given) | -9% | 10µM*
CCOC(=O)c1ccc2c(c1)N(Cc1ccccc1)C(=O)c1ccccc1S2 | 0% | -18%
CCCc1ccc(C2Sc3ccccc3NC3=C2C(=O)c2ccccc23)cc1 (stereo not given) | -3% | 7.9µM*
